# Experimental data as given in PubChem BioAssay (NCI).
# This is part of a sample that, as a whole, favours compounds with a hit. Of some 83,000 tested, about 20% had one in any assay.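 Activity criterion: percent growth below 10, measured after cells in 96-well plates were exposed to a single compound concentration for 48 hours.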 Values without a mark were called inactive. The source made the active and inactive calls.
# System: SK-MEL-5 melanoma
# Test: NCI-60 one-dose screen, 48 h (100 = growth as untreated, 0 = no growth, -100 = all killed)
# Conditions: 10 µM unless noted
# Procedure: Growth inhibition of the SK-MEL-5 human tumor cell line is measured as a screen for anti-cancer activity. Cells are grown in 96 well plates and exposed to the test compound for 48 hours. Compounds are tested at a single concentration, which is 10^-5 M for most compounds. The reported endpoint is percent growth (GI% or GIPRCNT), where numbers from 0 - 100% represent growth inhibition, and numbers from -100% - 0 represent cell death. For example, a value of 40 represents 60% growth inhibition. A value of 0 means no net growth occurred over the course of the experiment. A value of -40 indicates 40% of cells at the beginning of the experiment died by the end of the experiment. A value of -100 means all cells are dead at the end of the experiment.
# NCI-60 Human Tumor Cell Lines Screen was performed using the standard one-dose NCI protocol, which is described in more detail at https://dtp.cancer.gov/discovery_development/nci-60/default.htm.
# Compounds with GIPRCNT values below 10 were considered active. Activity score was based on GIPRCNT using the following formula: […]
# Score is 0 for GIPRCNT values of 100 or above, 50 for GIPRCNT values of 0, and 100 for GIPRCNT values of -100.
row,Structure (SMILES),growth
1,COc1cc(NCCCCCN)c2ncccc2c1,111%
2,c1cc2[nH]ncc2cc1-c1nc2ccc3[nH]ncc3c2c2c1CCC2,56.6%
3,Cc1ccc(Cc2c(C=O)nc(N)[nH]c2=O)c2ccccc12,107%
4,COc1ccc(-c2ccc(-c3ccc(-c4ccc(C(=N)N)cc4)s3)s2)cc1OC,93.8%
5,CCCCCCCCC(C)OC(=O)c1nn(C(C)=O)c2ccccc12 (stereo not given),97.7%
6,Cc1ccc(-c2cc3nc(-c4ccccc4)nc(C(Cl)Cl)n3n2)cc1,83.9%
7,O=c1ccn(-c2ncnc3nc[nH]c23)cc1,114%
8,CCCN=C1NC(=O)/C(=C/c2nc(-c3ccc(OC)cc3)n3ccccc23)S1,64.9%
9,CCCCCCCC[C@@H](O)CC(=O)N[C@@H](CC(N)=O)C(=O)N[C@@H](CCC(N)=O)C(=O)N[C@@H](CC(=O)c1cc(C)cc(O)c1C(=O)c1c(O)cccc1O)CC(C)C,16.1%
10,CNc1ccc(Br)c2c1C(=O)c1ccccc1C2=O,110%
11,CN(C)CCOC(=O)Nc1ccccc1Cl,104%
12,COc1ccc(Nc2nn3c(-c4ccccc4)cc(-c4ccccc4)nc3c2C(N)=O)c(OC)c1,55.9%
13,COc1ccc(/C=C/c2c(C(C)=O)c(C)nc3ccccc23)cc1,33.3%
14,CC(C)c1ccc2occ(C=C3C(=O)NC(=O)NC3=O)c(=O)c2c1,97.3%
15,COc1cc(/C=N\NC(=O)CN2CCN(c3cc4c(cc3F)c(=O)c(C(=O)N/N=C/c3cc(OC)c(OC)c(OC)c3)cn4C3CC3)CC2)cc(OC)c1OC,-15.4% (active)
16,CCCCCCCCCCCCNC(=O)[C@H]1CSC(c2ccsc2)N1 (stereo not given in full),36.5%
17,COc1ccc(Nc2nn3c(C)cc(C)nc3c2C(=O)Nc2ccc(C)cc2)c(OC)c1,103%
18,CC(C)(C)Nc1c(-c2cccs2)nc2ncccn12,93.8%
19,CCOC(=O)c1c(/N=C2\SC(=O)/C(=C\C(=O)OC)N2NC)sc2c1CCN(C(=O)OCC)C2,99.5%
20,COc1cc(-c2ncn(/C=C\C(=O)OC(C)C)n2)cc(C(F)(F)F)c1,-38.4% (active)

row,Structure (SMILES),growth
1,Cc1[nH]c2ccc(F)cc2c1CCNC(=O)C1CCN(C(=O)c2ccccc2)CC1,76% [25 µM]
2,C=C1CCC[C@]2(C)CCC[C@H](C)[C@@H](OC(C)=O)[C@@H]3OC(=O)C(=C)[C@@H]3C[C@H]1O2,72.7%
3,CC(=O)Nc1ccc(/C=C/C(=O)c2ccccc2)cc1,100%
4,O=[N+]([O-])c1ccc(/C=C/C2(CCl)OCCO2)cc1,104%
5,COc1ccc(Nc2[nH]n3c(=O)cc(C)nc3c2C(N)=O)c(OC)c1,98.1%
6,C=C1C(=O)O[C@@H]2[C@@H]3O[C@@](C)(CC/C=C(\C)CCC[C@@H]2C)[C@H](O)C[C@@H]13,48.2%
7,COc1ccc(NC(=O)c2cc(OC)c(OC)c(OC)c2)cc1O,22.8%
8,COc1ccc(Nc2[nH]n3c(=O)cc(-c4ccccc4)nc3c2C(=O)Nc2ccc(C)cc2)c(OC)c1,98.4%
9,COc1cc2c(cc1OCCCCCn1c3ccccc3c3ccccc31)N=C[C@@H]1CCCN1C2=O,-100% (active)
10,Cc1ccc(-c2nc(C#N)c(S(=O)(=O)n3nc(-c4ccccc4)cc3N)o2)cc1,99.8%
11,COc1ccc(C2C=C(c3ccc(Cl)cc3)N=C3SC=C(C)N32)c(Br)c1 (stereo not given),48.9%
12,CCCCCCCCCCCC(=O)NCCC[N+](C)(C)CC(=O)[O-],95.6%
13,NC(=S)N/N=C(/CCN1CCCC1)CC(C1=C(O)C2=CCCCC2OC1=O)c1ccccc1 (stereo not given),98.3%
14,COc1cc(C(=O)/C=C/c2ccc3nc(-c4cc(F)cc(F)c4)sc3c2)cc(OC)c1OC,118%
15,CCN(CC)CCC(CNc1ccnc2cc(Cl)ccc12)c1ccc(Cl)cc1 (stereo not given),-96.3% (active)
16,O=[N+]([O-])c1ccc(Sc2ncccn2)c([N+](=O)[O-])c1,76.7%
17,Cc1ccc(CSC(=N)N)cc1C,105%
18,Fc1ccc(Nc2ncnc3ccc(-c4cnc5[nH]ccc5c4)cc23)cc1Cl,21%
19,O=C(NNC(=S)Nc1ccccc1)c1cc2ccc1CCc1ccc(cc1)CC2,43.8%
20,COc1ccc(-c2ccc(-c3ccc(C(=N)N)s3)s2)cc1Cl,67.5%
